# Laboratory results reported in PubChem BioAssay (NCI).
# Compounds without any hit were thinned out: in the full panel of roughly 83,000, 20% have a hit.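 Activity criterion: percent growth below 10, measured after cells in 96-well plates were exposed to a single compound concentration for 48 hours.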 Active and inactive are the calls of the source.
# System: EKVX NSCLC
# Test: NCI-60 one-dose screen, 48 h (100 = growth as untreated, 0 = no growth, -100 = all killed)
# Details: 10 µM unless noted
row,Compound,growth
1,CCN(CC)CCOc1nc2c3ccc(Cl)cc3nn2c2ccccc12,28.9% (inactive)
2,C=C(c1ccc(C(=O)O)cn1)c1cc2c(cc1C)C(C)(C)CCC2(C)C,83.9% (inactive)
3,CCn1cc(C(=O)NN=C2CCCCCC2)c(=O)c2ccc(C)nc21,93.2% (inactive)
4,Cc1c2cc[nH]c(=O)c2c(C)c2c1[nH]c1ccc(OC(=O)c3ccccc3)cc12,19.7% (inactive)
5,C#Cc1cccc(Nc2nc3ccc([N+](=O)[O-])cc3nc2Nc2cccc(C#C)c2)c1,-12% (active)
6,COc1cccc(C(=O)OCC(O)C(=O)NC23CC4CC(CC(C4)C2)C3)c1 (stereo not given),97.4% (inactive)
7,COc1ccc2cc(Cn3cc[n+](Cc4ccc5ccccc5c4)c3)ccc2c1,50.5% (inactive)
8,Cc1ccc(C(=O)c2ccc(CC(=O)N/N=C/c3ccc(O)cc3O)n2C)cc1,34.2% (inactive)
9,O=C(Nc1ccccc1)c1sc(-c2ccccc2)cc1O,86.7% (inactive)
10,COC(=O)c1ccc2c(c1)c1c(C)c3ccncc3c(C)c1n2C,34.3% (inactive)
11,O=C(O)c1cccc(N/C=C/C(=O)c2cc3cc(Br)ccc3oc2=O)c1,102% (inactive)
12,O=C(N/N=C/c1ccc([N+](=O)[O-])cc1)c1ccc2nc(-c3ccc(Cl)cc3)[nH]c2c1,49% (inactive)
13,CCCCN1C(=O)/C(=c2\sc3n(c2=O)NC2C(N=3)N(CC)C(=O)N2CC)c2ccccc21 (stereo not given),67.9% (inactive)
14,CNCc1cccc2c1OCCOCCN(C)C(=O)CN(C)S(=O)(=O)c1ccc(cc1)-c1cnc(N)c(n1)C(=O)N2,41.8% (inactive)
15,COc1ccccc1-n1c(-c2cc(O)ccc2C)cn2c3c(=O)[nH]c(=O)n(C)c3nc12,87.4% (inactive)
16,COc1ccc(NC(=O)c2sc3nc(C)c(C(O)c4ccccc4)cc3c2N)cc1 (stereo not given),40.4% (inactive)
17,COc1cc(C2C3=C(COC3=O)N(CCO)c3cc4c(cc32)OCCO4)cc(OC)c1OC (stereo not given),45.7% (inactive)
18,C/C(=C(/c1ccc(Cl)cc1)c1ccc(OCCCN(C)C)cc1)c1ccc(Cl)cc1,98.4% (inactive)

row,Compound,growth
1,O=C(CSc1nc2ccc([N+](=O)[O-])cc2[nH]1)Nc1ccc(Br)cc1,50% (inactive)
2,C[N+](C)(C/C=C/c1ccccc1)Cc1ccccc1,92.7% (inactive)
3,C/C(=C(\c1ccc(OCCN2CCCCCC2)cc1)c1ccc(OC(=O)Cc2ccccc2)cc1)c1ccc(Cl)cc1,56.4% (inactive)
4,COc1ccc2c(c1)c(-c1nonc1-c1c[nH]c3ccc(Br)cc13)cn2C,31.6% (inactive)
5,CCCCCCCCn1ccc2cc(NC(=O)Cn3cc(CN4CCN(CC)CC4)nn3)ccc21,88% (inactive)
6,C#CC#CC#CC#CC#CC#CC#CC#CC[C@H]1OC[C@@H](COC(=O)O[C@@H](C(=O)O[C@H]2C[C@@]3(O)[C@@H](OC(=O)c4ccccc4)[C@@H]4[C@]5(OC(C)=O)CO[C@@H]5C[C@H](O)[C@@]4(C)C(=O)[C@H](OC(C)=O)C(=C2C)C3(C)C)[C@@H](NC(=O)c2ccccc2)c2ccccc2)O1,75.4% (inactive)
7,Cc1cc(C)cc(Nc2ccc([N+](=O)[O-])c(NCCN3CCOCC3)n2)c1,66% (inactive)
8,CCN=C1C=CC(=C(c2ccc(N(C)C)cc2)c2ccc(N(C)C)cc2)c2ccccc21,-6.63% (active)
9,CCOC(=O)Cn1c(=O)c2c3ccccc3n(C)c2n2nnc(-c3ccccc3)c12,85.8% (inactive)
10,COc1ccc2[nH]cc(-c3nc(-c4cn(C)c5ccncc45)cs3)c2c1,-14.1% (active)
11,COc1ccc2nc(SCC(=O)Nc3ccccc3C)[nH]c2c1,88.4% (inactive)
12,CCCCNC1=C(OCC)C(=O)c2ccccc2C1=O,104% (inactive)
13,COc1ccc(C2=Nc3c/c(=C\c4c(O)[nH]c5cc(Cl)ccc45)ccc3=N2)cc1,80.7% (inactive)
14,Nc1ccc([N+](=O)[O-])cc1N=C/C=C/c1ccccc1,97.5% (inactive)
15,c1ccc(CNc2ccc3nc(CCC4CCCCC4)[nH]c3c2)cc1,75.7% (inactive)
16,COc1ccc2c(c1)c(-c1cc(-c3cn(C)c4ccc(OC)cc34)on1)cn2C,106% (inactive)
17,C#CC#CC#CC#CC#CC#CC#CC#CC[C@H]1OC[C@H](COC(=O)O[C@@H](C(=O)O[C@H]2C[C@@]3(O)[C@@H](OC(=O)c4ccccc4)[C@@H]4[C@]5(OC(C)=O)CO[C@@H]5C[C@H](O)[C@@]4(C)C(=O)[C@H](OC(C)=O)C(=C2C)C3(C)C)[C@@H](NC(=O)c2ccccc2)c2ccccc2)O1,74.5% (inactive)
